# Compound activity from PubChem BioAssay.
# Rows were chosen to be rich in hits. Some 2.5% of all compounds tested hit in one or more screens of this group.
# Mito fusion yeast: mitochondrial division inhibition or fusion activation; S. cerevisiae fusion-defective mutant growth rescue, CellTiterGlo 48 h; Potency, µM (top dose mostly 46.1 µM), for the others: top-dose growth rescue (activation), actives largely listed as activators; AID 485298; 320,000 tested, 0.23% active; also: potency is read from the fitted curve at half-maximal effect; % of control where 0% means no effect; nearly all actives have a fitted effect of over 45% in size
#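 Yeast fusion mutant, YPEG (non-fermentable carbon), compound, 48 h at 37C non-permissive; CellTiterGlo added, 10 min RT, luminescence read. Rescued growth = division inhibition.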
# Akt phos inh: blocks phosphorylation of Akt. Neuro2A IGF-stimulated pAkt S473 HTRF, 20 min; stronger effect = lower value. activity change, % for hits at 50 µM. 360,000 tested, 0.32% active; in the data active = activity change below about -80%; inconclusive = mostly about -51% to -80%; also: % is scaled to controls: 0 for no effect and ±100 for the full control effect
#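 Neuro2A cells (4,500/well, DMEM with 0.5% FBS) were treated with compound at a single 50 µM final concentration, stimulated with 6 nM IGF for 20 min at 37 °C, and lysed. Phospho-Akt Ser473 was read by HTRF as 665/615 ratio ×10^4.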
# aSyn yeast inh: inhibitors of alpha-synuclein toxicity in yeast; AID 652106; Potency, µM (doses to about 46.1 µM), inactives show at the top dose growth rescue (activation), usual class: activators; Yeast expressing alpha-synuclein, growth rescue, BacTiter-Glo, 24 h; 370,000 tested, 0.14% active; also: potency is read from the fitted curve at half-maximal effect; % of control where 0% means no effect; nearly all actives have a fitted effect of over 65% in size
#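 Galactose-induced alpha-syn yeast (OD600=0.02, raffinose-pregrown) + pinned cpd, 24 hr, 30 deg C; growth by BacTiter-Glo luminescence. Growth restoration scores as activation.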
# CCT modulator: changes cytosolic chaperonin activity | AID 651819 | 360,000 tested, 0.3% active | purified chaperonin ATPase assay, HTRF ADP detection, 30 min | activity change, % (no concentration beside the values), hits read low; in the data active = activity change below about -30%; also: % is scaled to controls: 0 for no effect and ±100 for the full control effect
#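 We incubate TRiC, 40 or 20 nM final, with library compounds at 76 uM and 10 uM ATP for 30 min at 37 °C. ADP formed is detected with Transcreener HTRF reagents after 30 min at room temperature.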
# Anesthetic bind: candidate novel general anesthetic via apoferritin binding. apoferritin/1-aminoanthracene competitive binding, fluorescence. Potency, µM (highest dose often 77.5 µM), without a hit: top-dose activity change, negative = displacement, actives largely listed as inhibitors. 350,000 tested, 0.074% active. AID 485281; also: potency is read from the fitted curve at half-maximal effect; % is scaled to controls: 0 for no effect and ±100 for the full control effect; nearly all actives have a fitted effect of over 20% in size
# Target sequence (P02791 2-175 limits assumed): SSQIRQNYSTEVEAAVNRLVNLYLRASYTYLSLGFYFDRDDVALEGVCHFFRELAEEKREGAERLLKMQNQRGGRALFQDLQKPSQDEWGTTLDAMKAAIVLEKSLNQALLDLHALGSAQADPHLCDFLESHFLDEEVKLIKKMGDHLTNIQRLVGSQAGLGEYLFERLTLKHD
#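 Steps: apoferritin (10 uM) was premixed with half-saturated 1-AMA in PBS, compounds were pin-transferred, plates stood 10 min at room temperature, fluorescence was read at 380/535 nm, and curves were fitted with a Hill equation.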
# TDP43 rescue: TDP-43 toxicity inhibition in yeast; TDP-43 expressing yeast growth rescue, BacTiter-Glo, 24 h; Potency, µM (highest dose often 46.1 µM), for inactives: at the top dose growth rescue (activation), hits mostly activators; 410,000 tested, 1.8% active; also: potency is read from the fitted curve at half-maximal effect; % of control where 0% means no effect; nearly all actives have a fitted effect of over 50% in size
#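 In this qHTS, compounds that restore growth of yeast expressing TDP-43 appear as activators. Cells (OD600=0.02, galactose medium, raffinose-pregrown) are incubated with compound 24 hr at 30 deg C and growth is quantified by BacTiter-Glo.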
# The depositor's hits bear a star; i = inactive; u = inconclusive; x = no result given; [ ] = remark or other dose. Unless noted, calls follow the shape of the dose curve; as a rule, active = well fitted curve in the direction sought with a large enough effect; inconclusive = small, poorly fitted or top-dose-only effect, or another doubt; inactive = no such curve, though single readings can be large; an effect the other way counts as inactive or inconclusive.
SMILES,Mito fusion yeast,Akt phos inh,aSyn yeast inh,CCT modulator,Anesthetic bind,TDP43 rescue
O=C(N/N=C\c1cc(Br)cs1)C1COc2ccccc2O1 (stereo not drawn),8.9%,i,14.0%,-0.3,u,35.5µM*
COc1ccc(/C(N)=N/O)cc1O,-4.4%,i,-12.5%,-30.2*,1.3%,-3.2%
COc1ccc(/C=N/NC(=O)C[n+]2ccccc2)c(OC)c1OC,-5.8%,i,22.4µM*,-2.4,2.3%,17.5%
FC(F)(F)c1cnc(Nc2ccc(N3CCOCC3)cc2)c(Cl)c1,-32.2%,i,3.3%,0.7,u,12.6µM*
CCCNc1nc(N)nc(-c2cc(Cl)ccc2OC)n1,-1.8%,-101.6%*,-8.9%,1.2,-5.2%,1.0%
Nc1c(Cl)cc(C=O)cc1Cl,x,x,1.5%,x,x,x
Cc1nc(-c2ccc(Cl)cc2)sc1CCNC(=O)C(=O)Nc1ccc2c(c1)OCO2,x,x,x,x,-12.0%,0.0%
O=C(NC(=S)Nc1ccccc1O)c1cncc(Br)c1,x,i,17.8µM*,2.1,x,10.8%
C=CCN1C(=O)S/C(=C/c2ccc(Sc3nc4ccccc4[nH]3)o2)C1=O,22.4µM*,i,14.0%,-0.4,-3.6%,0.0%
O=C(NCCN1C(=O)S/C(=C\c2cccc(Cl)c2Cl)C1=O)C1=COCCO1,9.1%,i,1.9%,0.6,-13.3%,3.98µM*
Cc1c(C=O)c2ccccn2c1C(=O)c1ccc(Cl)c([N+](=O)[O-])c1,0.2%,i,-0.5%,0.0,-12.3%,4.8%
CCC/C(=C1/c2ccccc2C(=O)N1c1ccccc1)c1ccc2[nH]ccc2c1,x,i,-44.0%,1.0,x,14.1µM*
COc1ccccc1-c1cc(C(F)(F)F)nc(S(C)(=O)=O)n1,13.1%,i,-22.0%,1.6,-2.8%,35.5µM*
Cc1nn(C)c2nc(NNC(=O)Nc3cc(Cl)nc(Cl)c3)cc(C(C)C)c12,x,x,x,x,-15.0%,x
O=C(Nc1nnc(S(=O)(=O)N2CCCc3ccccc32)s1)c1cccc(Cl)c1,x,x,x,x,-5.2%,5.3%
C[C@H]1[C@H](NC(=O)/C(=N/OC(C)(C)C(=O)O)c2csc(N)n2)C(=O)N1S(=O)(=O)O (stereo in doubt),x,x,x,x,-1.8%[29.3 µM],x
COc1ccc([C@H]2CC(=O)C=C(c3cc(Cl)ccc3OC)C2)cc1,u,i,12.6%,-3.3,x,u
CC(C)C(NC(=O)c1ccccc1)C(=O)OCC(=O)N1CCN(c2ccccc2)CC1 (stereo not drawn),-5.0%,i,-1.7%,3.5,x,6.7%
O=C(COC(=O)/C=C/c1c(F)cccc1Cl)NCC1CCCO1 (stereo not drawn),-1.9%,i,-4.7%,-1.3,x,-9.1%
Cc1cccc2cc(CN(Cc3ccccc3)Cc3nnnn3Cc3ccccc3)c(=O)[nH]c12,x,x,6.0%,x,x,x
O=C(NCC1CCCO1)c1ccc(COc2ccc(Cl)cc2)cc1 (stereo not drawn),-18.0%,i,-0.1%,1.7,-23.2%,-11.5%
CC(C)C[C@@H](/C=C/S(C)(=O)=O)NC(=O)[C@H](CC(C)C)NC(=O)[C@H](CC(C)C)NC(=O)OCc1ccccc1,x,x,x,x,-11.6%,x
Cc1cccc(C)c1NC(=O)Cn1nnc(-c2ccc(N3CCOCC3)cc2)n1,-2.1%,i,-3.9%,-0.5,-0.7%,19.3%
Nc1cc(=O)[nH]c(=S)[nH]1,x,x,5.0%,x,x,x
O=C(NCc1ccc2c(c1)OCO2)c1ccc(N2C(=O)C3CCCCC3C2=O)cc1 (stereo not drawn),-3.3%,i,9.2%,-2.7,8.91µM*,17.2%
SMILES,Mito fusion yeast,Akt phos inh,aSyn yeast inh,CCT modulator,Anesthetic bind,TDP43 rescue
N#CCSc1ncnc2ccccc12,2.1%,i,-2.7%,-0.9,-4.3%,8.9%
Cc1cc(C(=O)CSc2nncs2)c(C)n1-c1c(C)n(C)n(-c2ccccc2)c1=O,-0.7%,i,2.1%,1.0,-9.0%,-15.0%
Cc1ccc(CCNC(=O)c2cc3cc(S(=O)(=O)N4CCCCC4)ccc3n2C)cc1,x,x,x,x,-7.4%,10.5%
CCOc1cc(/C=N/NC(=O)c2nn(C)cc2Br)ccc1OCc1ccccc1Cl,3.98µM*,i,u,-0.1,2.0%,-2.1%
CN1C(C(=O)N2CCc3ccccc3C2)=CC(c2ccc(F)cc2)=NS1(=O)=O,22.7%,i,1.1%,0.0,-4.9%,12.6µM*
CC1CCN(C(=O)Nc2ccc3nc(-c4ccco4)c(-c4ccco4)nc3c2)CC1,x,x,-6.7%,x,x,x
CN(Cc1ccc(F)cc1)S(=O)(=O)c1nnc(NC(=O)c2ccc(F)cc2)s1,x,x,x,x,-11.5%,18.9%
O=C(N/C=N/O)C1=NOC(CNc2ncc(C(F)(F)F)cc2Cl)C1 (stereo not drawn),2.1%,x,2.0%,-0.5,u,15.8µM*
OC1OC[C@H](O)[C@@H](O)[C@@H]1O (stereo partly drawn),x,x,x,x,6.2%,x
COc1ccc(N(Cc2cccs2)C(=O)COc2cc(C)c(Cl)c(C)c2)cc1,x,x,x,x,101.1%,-11.1%
O=C(COC(=O)c1cccc(Br)c1)NCCc1ccc(F)cc1,7.0%,i,2.7%,0.2,u,12.6µM*
Cc1cc(C(=O)CSc2nnnn2C)c(C)n1CCc1ccc(F)cc1,1.0%,i,0.7%,-2.2,-13.0%,15.0%
CCOC(=O)c1ccccc1NC(=O)Cn1c(=O)n(CCC(=O)N2CCc3ccccc3C2)c(=O)c2ccccc21,x,x,x,x,-11.2%,35.5µM*
CC(=O)C1(O)C(C)CC2C3CC=C4CC(O)CCC4(C)C3CCC21C (stereo not drawn),x,i,15.5%,-0.1,x,-9.9%
O=C(Nc1ccccn1)c1ccc(COc2ccccc2Cl)o1,16.1%,i,-9.3%,-3.3,-7.8%,22.4µM*
Cc1ccc(Cl)cc1Nc1nc2ccccc2c2nncn12,x,x,x,x,-2.2%,u
CCOC(=O)Nc1ccc(Oc2ccccc2)cc1,6.2%,i,-1.4%,1.0,1.7%,11.2µM*
Brc1ccc(-c2csc3ncnc(-n4nnc5ccccc54)c23)cc1,12.6µM*,i,-2.7%,-1.6,0.7%,u
O=C(O)COc1ccccc1C(Nc1ccccn1)c1cc(Cl)c2cccnc2c1O (stereo not drawn),-1.6%,i,-6.8%,-3.9,-7.6%,5.8%
Cc1cc(C)n(S(=O)(=O)c2cc(Cl)ccc2Cl)n1,-4.3%,-120.9%*,7.1%,-0.5,u,u
O=C(NC1CCCCC1)c1cccs1,2.0%,i,5.5%,-2.2,12.6µM*,3.4%
O=C(Nc1ccccc1Cl)c1ccc(F)c(S(=O)(=O)NCc2ccc(Cl)c(Cl)c2)c1,x,x,x,x,-18.5%,u
CCN(CCCN(C)C)c1ccc(/C=C/c2ccnc3ccccc23)cc1,x,x,2.1%,x,x,x
C#C[C@]1(O)CCC2C3CCC4=Cc5oncc5C[C@@]4(C)C3CC[C@@]21C (stereo partly drawn),x,x,x,x,-7.2%,x
Cc1cc(NC(=O)CSc2cc(Cl)ccc2Cl)n(-c2ccccc2)n1,u,i,15.8%,-5.8,9.1%,12.6µM*
CCc1ccc(NC(=O)c2nc(SCc3ccccc3F)ncc2Cl)cc1,x,x,1.8%,x,x,x
O=C(NCc1ccccc1Cl)c1ccc2c(c1)N(Cc1ccccc1)C(=O)CS2,x,x,x,x,-3.6%,12.5%
CCCCn1c(SCC(=O)Nc2cc(C)on2)nc2ccccc2c1=O,-5.3%,-105.5%*,0.1%,-3.7,5.6%,-18.8%
